Source: PubChem BioAssay
SARS PLpro yeast: blocks SARS-CoV papain-like protease in a yeast assay; Potency, µM (top dose mostly 32.9 µM), without a hit: top-dose activity, positive = growth rescue, hits mostly activators; hit rate 0.19% among 330,000; AID 485353; S. cerevisiae expressing SARS-CoV PLpro, growth rescue; calls by dose curve; note: potency is the fitted concentration of half-maximal effect; 0% is about no effect; nearly all actives have a fitted effect of over 55% in size
Pf growth 48h: P. falciparum growth inhibition at 48 hours (one generation); P. falciparum luciferase growth in erythrocytes, 48 h; Potency, µM (highest dose often 28.7 µM), for the others: top-dose activity change, negative = inhibition, usual class: inhibitors; hit rate 5.9% among 310,000; AID 504832; note: potency is the fitted concentration of half-maximal effect; % is set by controls: 0 for no effect and ±100 for the full control effect
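Firefly luciferase activity from engineered P. falciparum reports growth; inhibitors lower the luminescent signal. Cultures contained 2% hematocrit erythrocytes at 0.1% final parasitemia.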
Pf growth 96h: P. falciparum growth inhibition at 96 hour, primary screen for plastid delayed-death inhibitors; P. falciparum luciferase reporter growth, 96 h; Potency, µM (titrated, usually from 28.7 µM), inactives show at the top dose activity change, negative = inhibition, actives largely listed as inhibitors; hit rate 6.9% among 320,000; AID 504834; note: potency is the fitted concentration of half-maximal effect; % is set by controls: 0 for no effect and ±100 for the full control effect
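Two parasite generations (96 h, 37 C, 5% CO2) of compound exposure in infected erythrocytes (0.05% parasitemia, 2% hematocrit). Luciferase-reporter P. falciparum; decreased luminescence indicates inhibited growth, aimed at apicoplast-acting delayed death.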
Cycloheximide cs: affects cycloheximide protein synthesis inhibition readout, counter-screen. max response, %. AID 2314. cell reporter, cycloheximide protein synthesis inhibition counterscreen. hit rate 12% among 300,000; in the data active = max response mostly above about 13%, no sharp cut-off; inactive = mostly below about 14%; note: read at 38.3 µM for the half of the compounds with a filed dose; 0% is about no effect
AMA1 RON2 block: disrupts binding of P. falciparum AMA1 to RON2; AlphaScreen AMA1-biotinylated RON2 peptide binding; Potency, µM (series often up to 58.2 µM), for the others: top-dose activity change, negative = inhibition, most hits filed as inhibitors; hit rate 0.2% among 360,000; AID 720542;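 note: potency is the fitted concentration of half-maximal effect; 0% = vehicle wells and -100% = peptide control; nearly all actives have a fitted effect of over 45% in size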
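AMA1 (3D7) with his tag at 25 nM final met compounds first, then biotinylated RON2 peptide at 25 nM; detection used donor plus acceptor beads, 10 µg/mL apiece, read by AlphaScreen after 30 min at room temperature.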
Shiga inhibitor: blocks Shiga toxin action in Vero cells | Vero cells, Shiga toxin protein synthesis inhibition reporter | inhibition, % at 38.7 µM | hit rate 9.2% among 290,000 | AID 2315; in the data active = inhibition mostly above about 28%, no sharp cut-off; inactive = mostly below about 43%; note: 0% is about no effect
* marks the source's active call; other numbers are inactive results; i = inactive; ? = inconclusive; · = not tested or not shown; [ ] = remark or other dose. Rows were chosen to be rich in hits. Some 19% of all compounds tested hit in one or more screens of this group. Unless noted, calls come from the whole dose curve; as a rule, active = well fitted curve in the direction sought with a large enough effect; inconclusive = small, poorly fitted or top-dose-only effect, or another doubt; inactive = no such curve, though single readings can be large; an effect the other way counts as inactive or inconclusive.

SMILES | SARS PLpro yeast | Pf growth 48h | Pf growth 96h | Cycloheximide cs | AMA1 RON2 block | Shiga inhibitor
CN(c1ccc(Cl)cc1)S(=O)(=O)c1nnc(NC(=O)C(C)(C)C)s1 | -3% | ? | ? | 1 | -2% | -6
COc1ccc(-c2n[nH]c(C)c2-c2ccc(Cl)cc2)c(O)c1 | -27% | 8.3µM* | 10µM* | 1 | 84% | -11
COc1cccc(-n2c(SCC(N)=O)nc3c([nH]c4ccccc43)c2=O)c1 | -2% | 3% | · | -5 | -1% | -13
Cc1c(C(=O)/C=C/c2cccs2)oc2ccc(F)cc12 | -13% | · | -37% | 36* | -9% | 73*
CC(C)(O)C(=O)N=Nc1c(O)[nH]c2ccccc12 | -1% | 112% | 2% | 33* | 49% | 61*
O=C(NNc1ccccc1)/C(=C\c1cccnc1)NC(=O)c1ccccc1 | 0% | 1% | 33% | -2 | -7% | -3
Cc1c(NC(=O)C2CCCN2S(=O)(=O)c2cccc3nsnc23)cccc1C(=O)O (stereo not drawn) | 7% | · | 9.3µM* | -3 | 11% | -4
CC(C)NC(=O)c1onc(CSc2ccc(Cl)cc2)c1C(=O)O | -2% | 8% | 84% | -1 | 0% | 24
COc1ccc(CNC(=O)c2ccccc2SCC(=O)NCc2ccco2)cc1 | 5% | -7% | 19% | · | 2% | ·
CCC1=[N+](CC(=O)c2ccc(C)cc2)CCn2cccc21 | -1% | ? | -2% | 24* | -17% | 48
Cn1ccsc1=NC(=O)c1cccc(C#N)c1 | -5% | 39% | 37% | 15* | 13% | 61
CCOC(=O)c1cnc(SCc2cccc3ccccc23)nc1N | 10% | · | 4.7µM* | 4 | 16% | -10
CCOC(=O)c1sc(NC(=O)c2ccc(S(=O)(=O)N(C)C)cc2)cc1C | 7% | · | 5.2µM* | -1 | -9% | -11
COc1ccccc1Nc1cc(C)nc(Nc2ccccc2OC)n1 | -2% | ? | 10µM* | · | -23% | ·
C#CCOCCOCCOCCNc1nc(N2CCN(C(=O)CCCCCCCCCCNC(=O)[C@H](CCCCN)n3cc(CCO)nn3)CC2)nc(N2CCN(C(=O)CCCCCCCCCCNC(=O)[C@H](CCCCN)n3cc(CCO)nn3)CC2)n1 | 0% | 4.1µM* | 7.4µM* | · | -19% | ·
O=C(CSC1=NC2(CCCCCC2)N=C1c1ccccc1)Nc1ccc2c(c1)OCCO2 | -42% | ? | -1% | 3 | -11% | -6
COCc1cc(=O)[nH]c(Nc2nc(C)c3ccccc3n2)n1 | -6% | · | 0% | -2 | -17% | -19
O=C(c1ccccc1)c1ccc2ccccc2n1 | 6% | · | 23% | 39* | 21% | 74
COc1ccccc1C1NC(=O)NC(C)=C1C(=O)OC1CCC(C)CC1 (stereo not drawn) | -6% | 14% | 49% | -3 | 3% | 6
COc1ccc(C[C@@H]2c3cc(OC)c(OC)cc3CC[N@+]2(C)CCC(=O)OCCCCCOC(=O)CC[N@@+]2(C)CCc3cc(OC)c(OC)cc3[C@H]2Cc2ccc(OC)c(OC)c2)cc1OC | · | -5%[12.8 µM] | 2%[12.8 µM] | · | · | ·
COC(=O)CCC(=O)OC1(C)C(=O)C=C2C=C(C3CC3)N(Cc3ccco3)C=C2C1=O (stereo not drawn) | -4% | 12µM* | ? | -4 | -19% | -2
O=C(CSc1nc(NS(=O)(=O)c2ccccc2)cc(=O)[nH]1)Nc1ccccc1Cl | -1% | 2% | ? | -5 | -7% | -1
Brc1ccc(-c2nc(-c3ccncc3)no2)cc1 | -4% | 94% | 5% | 7 | 3% | 25
COc1ccc(C(=O)c2[nH]c(N)c(C(=O)NCCc3c[nH]c4ccccc34)c2-c2ccc(C(F)(F)F)cc2)cc1 | · | · | · | · | 36% | ·
CCCCNC(=O)CS(=O)Cc1nc(-c2cccc(C)c2)oc1C (stereo not drawn) | 8% | · | 0.1µM* | -2 | 5% | -5
SMILES | SARS PLpro yeast | Pf growth 48h | Pf growth 96h | Cycloheximide cs | AMA1 RON2 block | Shiga inhibitor
c1cnc2ccc(-c3ccc4ncccc4c3)cc2c1 | -6% | 180% | ? | 27* | 4% | ·
COc1cccc(N2CC(O)=C(c3ccccc3)C2=N)c1 | 18% | -9% | 0% | -2 | -11% | -10
O=C(/C=C/[C@H]1O[C@@H](n2ccc(=O)[nH]c2=O)[C@H](O)[C@@H]1O)NC1CCN(Cc2ccccc2)C1 (stereo partly drawn) | · | · | · | · | 0% | ·
CCCCN=C1NN=C(c2ccc(C)c(C)c2)CS1 | -1% | ? | ? | 44* | 46% | 87*
CSc1nc(Cl)cc(Nc2ccc(O)cc2)n1 | -2% | 205% | 49% | 42* | 0% | 63
C=CCNC(=O)C1COc2ccccc2O1 (stereo not drawn) | 0% | 34% | 54% | -2 | 8% | -4
COc1ccc(CN=C2NN=C(c3ccccc3)CS2)cc1 | 0% | ? | ? | 48* | 67% | 101*
CCN(CC)CCOc1ccc(-c2c(C)c3c(ccc4ccccc43)oc2=O)cc1 | · | · | · | · | 14% | ·
CCOC(=O)C1C(=O)NC(C(=O)OCC)(C(=O)OCC)C1C(C)CC (stereo not drawn) | · | · | · | · | -4% | ·
Cc1ccc([N+](=O)[O-])cc1Nc1nc(N2CCCC2)nc(N2CCCC2)n1 | 0% | 3% | 7% | 0 | -8% | ·
Cc1ccccc1NC(=O)CSc1nc2ccccc2o1 | 8% | 181% | · | 23* | -6% | 63*
Cc1cccc(Nc2nnc(SCC(=O)NCc3cccs3)s2)c1C | 5% | -25% | 6.6µM* | 12 | -8% | 42*
C/C=C/c1cnc2c(c1)C(=O)N([C@H](C)CO)C[C@@H](C)[C@@H](CN(C)C(=O)NC1CCCC1)O2 | · | · | · | · | -1% | ·
O=C1c2ccccc2NC2(CCCCC2)N1c1ccc(O)cc1 | 5% | 36% | 30% | 14* | -4% | 29
COC(=O)c1cc(N=Nc2c(C)[nH]c3ccccc23)cc(C(=O)OC)c1 | 2% | -6% | -7% | -2 | 7% | -1
Cc1cc(C(=O)N2CCC2(C)C(=O)NCCC#N)nn1C (stereo not drawn) | · | · | · | · | 12% | ·
Cc1cc(C)c(C#N)c(OCC(=O)c2ccc(Br)cc2)n1 | -3% | ? | 4.7µM* | 9 | 40% | -11
C1CCN(Cc2nnnn2CC2CCCO2)CC1 (stereo not drawn) | 1% | 12% | 82% | -1 | -6% | -18
COc1cccc(NC(=O)Nc2ccc3nc(C)c(C)nc3c2)c1 | 3% | 7% | 0% | 10 | 1% | 10
CCNC(=O)C1CCCN1S(=O)(=O)c1ccc2ccccc2c1 (stereo not drawn) | 0% | 8% | -10% | 4 | 33% | -6
COc1ccc(-n2c(SCC#N)nnc2-c2ccc(NS(=O)(=O)c3ccc(C)cc3)cc2)cc1 | 5% | · | 14% | -5 | 4% | -12
